Assays:
Assay in all cases: DAPPL (digital affinity profiling via proximity ligation, sequencing); 10 mM Tris-HCl pH 7.5, 50 mM NaCl, 1 mM DTT, 4% glycerol, room temperature, 30 min; GST-TFs on glutathione beads, 16-mer random dsDNA library, 0.1% formaldehyde crosslink after washing; high values mean tight binding
Conditions in all cases: protein: recombinant; tags: N-terminal GST; dsDNA, one strand shown
ERF = biological target: T1, ERF (Homo sapiens, UniProt P50548 1-548)
T1 sequence: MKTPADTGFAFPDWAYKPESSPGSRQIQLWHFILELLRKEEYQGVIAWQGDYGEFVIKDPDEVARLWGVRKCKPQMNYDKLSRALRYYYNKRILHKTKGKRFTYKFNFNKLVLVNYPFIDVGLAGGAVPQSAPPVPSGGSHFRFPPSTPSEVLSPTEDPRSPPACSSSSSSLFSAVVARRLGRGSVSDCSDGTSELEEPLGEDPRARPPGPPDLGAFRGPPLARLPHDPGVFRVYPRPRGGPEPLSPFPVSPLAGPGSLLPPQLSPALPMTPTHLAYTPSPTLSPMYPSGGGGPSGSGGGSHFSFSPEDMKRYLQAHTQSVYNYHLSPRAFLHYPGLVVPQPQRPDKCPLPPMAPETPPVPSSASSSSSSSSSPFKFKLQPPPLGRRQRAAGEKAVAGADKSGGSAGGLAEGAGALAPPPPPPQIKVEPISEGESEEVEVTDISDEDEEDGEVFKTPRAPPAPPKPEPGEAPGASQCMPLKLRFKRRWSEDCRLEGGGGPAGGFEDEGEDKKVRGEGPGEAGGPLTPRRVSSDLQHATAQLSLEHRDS
In short: (§1)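 In yeast, human transcription factors were expressed with a GST fusion, then pulled down on glutathione beads and given DNA barcodes. Pooled with a tag-only sample, they were exposed to 200 nmole of a 16-mer random double-stranded DNA library (Tris/NaCl/DTT/glycerol buffer, room temperature, 30 min), washed, crosslinked with 0.1% formaldehyde, proximity-ligated using BsaI/T4 ligase for 1 h at 37 °C, PCR-amplified and read on an Illumina NextSeq500. Each hexamer's frequency of reads for a factor, divided by the matching frequency for the tag-only sample, gives the binding signal.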

ETV3L = biological target: T2, ETV3L (Homo sapiens, UniProt Q6ZN32 1-361)
T2 sequence: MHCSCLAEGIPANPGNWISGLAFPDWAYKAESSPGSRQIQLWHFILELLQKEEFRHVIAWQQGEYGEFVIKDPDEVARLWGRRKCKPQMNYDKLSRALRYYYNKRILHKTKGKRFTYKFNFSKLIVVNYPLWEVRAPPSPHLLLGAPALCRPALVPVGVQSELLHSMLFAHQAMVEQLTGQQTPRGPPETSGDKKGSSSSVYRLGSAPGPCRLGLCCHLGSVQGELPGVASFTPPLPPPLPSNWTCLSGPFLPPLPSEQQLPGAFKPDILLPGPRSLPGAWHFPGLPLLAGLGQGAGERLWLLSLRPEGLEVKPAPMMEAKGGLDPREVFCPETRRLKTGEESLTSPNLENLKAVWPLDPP
In short: as §1

ETS2 = biological target: T3, ETS2 (Homo sapiens, UniProt P15036 1-469)
T3 sequence: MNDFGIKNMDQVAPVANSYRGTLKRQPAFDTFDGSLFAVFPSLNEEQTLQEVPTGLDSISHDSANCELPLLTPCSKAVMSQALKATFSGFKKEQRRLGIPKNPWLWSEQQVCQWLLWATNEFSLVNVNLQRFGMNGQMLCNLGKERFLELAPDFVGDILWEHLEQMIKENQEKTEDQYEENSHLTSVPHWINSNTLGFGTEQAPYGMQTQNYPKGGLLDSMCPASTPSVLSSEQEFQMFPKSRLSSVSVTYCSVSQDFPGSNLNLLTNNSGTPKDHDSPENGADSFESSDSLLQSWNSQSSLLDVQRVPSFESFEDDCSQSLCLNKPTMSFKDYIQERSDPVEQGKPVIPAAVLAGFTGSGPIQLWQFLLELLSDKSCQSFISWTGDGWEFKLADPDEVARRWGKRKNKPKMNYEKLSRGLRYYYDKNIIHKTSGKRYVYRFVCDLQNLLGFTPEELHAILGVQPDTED
In short: as §1

SPDEF = biological target: T4, SPDEF (Homo sapiens, UniProt O95238 1-335)
T4 sequence: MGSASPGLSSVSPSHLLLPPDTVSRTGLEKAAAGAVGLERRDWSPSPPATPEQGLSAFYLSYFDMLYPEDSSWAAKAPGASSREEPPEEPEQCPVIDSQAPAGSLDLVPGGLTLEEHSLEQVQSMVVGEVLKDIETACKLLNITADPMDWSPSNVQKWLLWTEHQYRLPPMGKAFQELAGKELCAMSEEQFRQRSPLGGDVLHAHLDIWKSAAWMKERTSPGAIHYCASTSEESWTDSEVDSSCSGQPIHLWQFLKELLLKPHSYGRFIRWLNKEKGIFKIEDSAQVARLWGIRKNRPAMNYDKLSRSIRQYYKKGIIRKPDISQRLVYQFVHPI
In short: as §1

ETV7 = biological target: T5, ETV7 (Homo sapiens, UniProt Q9Y603 1-341)
T5 sequence: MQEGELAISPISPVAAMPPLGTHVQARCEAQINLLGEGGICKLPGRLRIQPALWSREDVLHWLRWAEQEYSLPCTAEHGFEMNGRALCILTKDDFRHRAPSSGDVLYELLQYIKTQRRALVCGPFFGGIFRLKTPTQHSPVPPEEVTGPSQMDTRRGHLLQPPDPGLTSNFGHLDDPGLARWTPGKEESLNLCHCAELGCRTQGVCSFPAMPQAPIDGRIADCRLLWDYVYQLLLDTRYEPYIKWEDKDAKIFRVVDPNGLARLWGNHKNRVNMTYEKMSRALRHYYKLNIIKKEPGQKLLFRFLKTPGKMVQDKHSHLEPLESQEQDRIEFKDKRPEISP
In short: as §1

ELF5 = biological target: T6, ELF5 (Homo sapiens, UniProt Q9UKW6-2 1-255)
T6 sequence: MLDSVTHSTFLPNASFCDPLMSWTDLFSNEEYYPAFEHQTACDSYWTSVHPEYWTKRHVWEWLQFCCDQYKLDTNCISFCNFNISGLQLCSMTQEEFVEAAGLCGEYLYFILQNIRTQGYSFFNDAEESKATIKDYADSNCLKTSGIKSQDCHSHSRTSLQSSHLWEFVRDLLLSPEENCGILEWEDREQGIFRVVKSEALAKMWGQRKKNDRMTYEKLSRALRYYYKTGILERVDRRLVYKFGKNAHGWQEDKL
In short: as §1

ETV3 = biological target: T7, ETV3 (Homo sapiens, UniProt P41162-2 1-143)
T7 sequence: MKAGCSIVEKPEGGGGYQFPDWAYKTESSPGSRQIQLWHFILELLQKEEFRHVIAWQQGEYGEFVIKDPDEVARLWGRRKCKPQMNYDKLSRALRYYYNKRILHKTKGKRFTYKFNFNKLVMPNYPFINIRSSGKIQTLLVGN
In short: as §1

ETV6 = ETV6 (Homo sapiens, UniProt P41212 1-452)
In short: as §1

Chain of ETV6 (P41212 whole entry): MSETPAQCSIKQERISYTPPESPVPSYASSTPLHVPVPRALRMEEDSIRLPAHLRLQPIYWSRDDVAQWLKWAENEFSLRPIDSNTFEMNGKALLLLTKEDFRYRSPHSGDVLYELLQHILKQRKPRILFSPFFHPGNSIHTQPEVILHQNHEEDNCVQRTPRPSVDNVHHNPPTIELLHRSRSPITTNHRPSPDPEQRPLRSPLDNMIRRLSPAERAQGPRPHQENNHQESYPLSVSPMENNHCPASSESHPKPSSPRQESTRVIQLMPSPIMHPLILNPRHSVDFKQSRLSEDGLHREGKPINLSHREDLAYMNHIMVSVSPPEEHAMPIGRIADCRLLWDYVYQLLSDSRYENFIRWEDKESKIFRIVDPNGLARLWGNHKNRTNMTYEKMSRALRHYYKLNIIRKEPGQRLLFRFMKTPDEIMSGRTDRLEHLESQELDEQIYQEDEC

| Sequence | binding signal (ERF) | binding signal (ETV3L) | binding signal (ETS2) | binding signal (SPDEF) | binding signal (ETV7) | binding signal (ELF5) | binding signal (ETV3) | binding signal (ETV6) |
| --- | --- | --- | --- | --- | --- | --- | --- | --- |
| GGATGC | 1.13 fold enrichment (6-mer frequency, TF over GST control) | 1.19 fold enrichment (6-mer frequency, TF over GST control) | 1.2 fold enrichment (6-mer frequency, TF over GST control) | 1.91 fold enrichment (6-mer frequency, TF over GST control) | 1.22 fold enrichment (6-mer frequency, TF over GST control) | 1.25 fold enrichment (6-mer frequency, TF over GST control) | 1.3 fold enrichment (6-mer frequency, TF over GST control) | 1.15 fold enrichment (6-mer frequency, TF over GST control) |
| ACTTGT | 1.28 fold enrichment (6-mer frequency, TF over GST control) | 1.23 fold enrichment (6-mer frequency, TF over GST control) | 1.36 fold enrichment (6-mer frequency, TF over GST control) | 1.22 fold enrichment (6-mer frequency, TF over GST control) | 1.2 fold enrichment (6-mer frequency, TF over GST control) | 1.28 fold enrichment (6-mer frequency, TF over GST control) | 1.36 fold enrichment (6-mer frequency, TF over GST control) | 1.32 fold enrichment (6-mer frequency, TF over GST control) |
| TGTCTA | 1.21 fold enrichment (6-mer frequency, TF over GST control) | 1.08 fold enrichment (6-mer frequency, TF over GST control) | 1.18 fold enrichment (6-mer frequency, TF over GST control) | 1.2 fold enrichment (6-mer frequency, TF over GST control) | 1.28 fold enrichment (6-mer frequency, TF over GST control) | 1.24 fold enrichment (6-mer frequency, TF over GST control) | 1.23 fold enrichment (6-mer frequency, TF over GST control) | 1.07 fold enrichment (6-mer frequency, TF over GST control) |
| TGTTCA | 1.32 fold enrichment (6-mer frequency, TF over GST control) | 1.23 fold enrichment (6-mer frequency, TF over GST control) | 1.2 fold enrichment (6-mer frequency, TF over GST control) | 1.3 fold enrichment (6-mer frequency, TF over GST control) | 1.25 fold enrichment (6-mer frequency, TF over GST control) | 1.2 fold enrichment (6-mer frequency, TF over GST control) | 1.25 fold enrichment (6-mer frequency, TF over GST control) | 1.14 fold enrichment (6-mer frequency, TF over GST control) |
| GATGCA | 1.2 fold enrichment (6-mer frequency, TF over GST control) | 1.14 fold enrichment (6-mer frequency, TF over GST control) | 1.16 fold enrichment (6-mer frequency, TF over GST control) | 1.47 fold enrichment (6-mer frequency, TF over GST control) | 1.04 fold enrichment (6-mer frequency, TF over GST control) | 1.1 fold enrichment (6-mer frequency, TF over GST control) | 1.16 fold enrichment (6-mer frequency, TF over GST control) | 1.02 fold enrichment (6-mer frequency, TF over GST control) |
| TGCTAC | 1.39 fold enrichment (6-mer frequency, TF over GST control) | 1.3 fold enrichment (6-mer frequency, TF over GST control) | 1.23 fold enrichment (6-mer frequency, TF over GST control) | 1.26 fold enrichment (6-mer frequency, TF over GST control) | 1.23 fold enrichment (6-mer frequency, TF over GST control) | 1.17 fold enrichment (6-mer frequency, TF over GST control) | 1.23 fold enrichment (6-mer frequency, TF over GST control) | 1.16 fold enrichment (6-mer frequency, TF over GST control) |
| AAGGTA | 1.05 fold enrichment (6-mer frequency, TF over GST control) | 1.14 fold enrichment (6-mer frequency, TF over GST control) | 1.11 fold enrichment (6-mer frequency, TF over GST control) | 1.16 fold enrichment (6-mer frequency, TF over GST control) | 1.18 fold enrichment (6-mer frequency, TF over GST control) | 1.06 fold enrichment (6-mer frequency, TF over GST control) | 1.09 fold enrichment (6-mer frequency, TF over GST control) | 1.19 fold enrichment (6-mer frequency, TF over GST control) |
| TCTTCA | 1.29 fold enrichment (6-mer frequency, TF over GST control) | 1.37 fold enrichment (6-mer frequency, TF over GST control) | 1.11 fold enrichment (6-mer frequency, TF over GST control) | 1.25 fold enrichment (6-mer frequency, TF over GST control) | 1.13 fold enrichment (6-mer frequency, TF over GST control) | 1.16 fold enrichment (6-mer frequency, TF over GST control) | 1.16 fold enrichment (6-mer frequency, TF over GST control) | 1.25 fold enrichment (6-mer frequency, TF over GST control) |
| GCTACG | 1.29 fold enrichment (6-mer frequency, TF over GST control) | 1.16 fold enrichment (6-mer frequency, TF over GST control) | 1.11 fold enrichment (6-mer frequency, TF over GST control) | 1.04 fold enrichment (6-mer frequency, TF over GST control) | 1.23 fold enrichment (6-mer frequency, TF over GST control) | 1.1 fold enrichment (6-mer frequency, TF over GST control) | 1.05 fold enrichment (6-mer frequency, TF over GST control) | 1.23 fold enrichment (6-mer frequency, TF over GST control) |
| ACAAAA | 1.18 fold enrichment (6-mer frequency, TF over GST control) | 1.2 fold enrichment (6-mer frequency, TF over GST control) | 1.2 fold enrichment (6-mer frequency, TF over GST control) | 1.11 fold enrichment (6-mer frequency, TF over GST control) | 1.15 fold enrichment (6-mer frequency, TF over GST control) | 1.21 fold enrichment (6-mer frequency, TF over GST control) | 1.13 fold enrichment (6-mer frequency, TF over GST control) | 1.17 fold enrichment (6-mer frequency, TF over GST control) |
| TCCTGA | 1.26 fold enrichment (6-mer frequency, TF over GST control) | 1.43 fold enrichment (6-mer frequency, TF over GST control) | 1.59 fold enrichment (6-mer frequency, TF over GST control) | 1.69 fold enrichment (6-mer frequency, TF over GST control) | 1.32 fold enrichment (6-mer frequency, TF over GST control) | 1.92 fold enrichment (6-mer frequency, TF over GST control) | 1.71 fold enrichment (6-mer frequency, TF over GST control) | 1.51 fold enrichment (6-mer frequency, TF over GST control) |
| TTAGTA | 1.17 fold enrichment (6-mer frequency, TF over GST control) | 1.07 fold enrichment (6-mer frequency, TF over GST control) | 1.09 fold enrichment (6-mer frequency, TF over GST control) | 1.12 fold enrichment (6-mer frequency, TF over GST control) | 1.14 fold enrichment (6-mer frequency, TF over GST control) | 1.07 fold enrichment (6-mer frequency, TF over GST control) | 1.27 fold enrichment (6-mer frequency, TF over GST control) | 1.12 fold enrichment (6-mer frequency, TF over GST control) |
